Screening results as filed in PubChem BioAssay.
Shown are actives, neighbours in structure and some others; about 1.3% of the full set was active somewhere.
Anesthetic bind = qHTS Assay for Identification of Novel General Anesthetics; Ferritin light chain (Equus caballus), P02791; apoferritin/1-aminoanthracene competitive binding, fluorescence; Potency, µM (top dose mostly 77.5 µM), inactives show at the top dose activity change, negative = displacement, actives largely listed as inhibitors; hit rate 0.074% among 350,000; AID 485281, 2010; note: nearly all actives have a fitted effect of over 20% in size
Target sequence (P02791 2-175 limits assumed): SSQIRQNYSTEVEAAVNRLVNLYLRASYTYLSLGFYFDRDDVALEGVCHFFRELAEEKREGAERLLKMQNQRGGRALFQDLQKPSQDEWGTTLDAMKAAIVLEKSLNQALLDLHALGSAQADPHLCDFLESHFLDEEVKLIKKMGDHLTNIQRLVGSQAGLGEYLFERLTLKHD
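Horse-spleen apoferritin (10 uM) in 50% saturated 1-aminoanthracene in PBS was incubated 10 min at room temperature with compound. Fluorescence (ex 380, em 535 nm) was normalized to free and bound 1-AMA, with concentration-response fitted by a four-parameter Hill equation.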
rTrxR1 inhibitor = qHTS Assay for Inhibitors of Mammalian Selenoprotein Thioredoxin Reductase 1 (TrxR1): qHTS; Thioredoxin reductase 1, cytoplasmic (Rattus norvegicus), O89049; recombinant rTrxR1, NADPH fluorescence consumption, selenite substrate; Potency, µM (doses to about 114 µM), for inactives: top-dose activity change, negative = inhibition, most hits filed as inhibitors; hit rate 1% among 390,000; note: nearly all actives have a fitted effect of over 65% in size
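Rat TrxR1 (90 nM in the dispensed reagent) was pre-reduced with 400 uM NADPH for 5 min at room temperature, then incubated with compound for 15 min. After 400 uM selenite was added, NADPH fluorescence (Ex 340/Em 450 nm) was followed for 8 min.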
GALK inh = qHTS Assay for Inhibitors of Human Galactokinase (GALK); P51570; Purified GALK, Kinase-Glo residual ATP luminescence; Potency, µM (top dose mostly 57.5 µM), without a hit: at the highest dose activity change, negative = inhibition, most hits filed as inhibitors; hit rate 0.007% among 270,000; AID 1868, 2009
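ATP-depletion format; final 35 uM ATP, 100 uM D-galactose, 5 nM enzyme; pH 8.0 HEPES/Mg2+ buffer; 60 min RT; luminescence read 10 min after detection reagent.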
IDH1 R132H inh = qHTS for Inhibitors of mutant isocitrate dehydrogenase 1 (IDH1): qHTS; Isocitrate dehydrogenase [NADP] cytoplasmic (Homo sapiens), O75874; IDH1-R132H enzyme, NADPH consumption, diaphorase/resazurin fluorescence; Potency, µM (series often up to 76.6 µM), for inactives: at the top dose activity change, negative = inhibition, most hits filed as inhibitors; hit rate 0.093% among 390,000; AID 602179, 2012; note: nearly all actives have a fitted effect of over 65% in size
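IDH1-R132H (0.5 ug/mL) preincubated 30 min with compound, then NADPH (0.016 mM) and alpha-KG (2 mM) added; 80 min at RT, pH 7.5. Remaining NADPH coupled via diaphorase/resazurin to fluorescence (540/590 nm); concentration-response curves normalized to no-enzyme control.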
TrxR1 substrate = qHTS Assay for Substrates of Mammalian Selenoprotein Thioredoxin Reductase 1 (TrxR1): qHTS; Thioredoxin reductase 1, cytoplasmic (Rattus norvegicus), O89049; purified TrxR1 substrate turnover, NADPH consumption readout; Potency, µM (highest dose often 114 µM), inactives show top-dose activity change, negative = substrate turnover; hit rate 0.01% among 390,000; note: nearly all actives have a fitted effect of over 50% in size
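Rat TrxR1, dispensed at 90 nM, was prereduced with 400 uM NADPH (final) for 5 min at ~22 deg C, then incubated with compound 15 min before 400 uM selenite. A first-read NADPH fluorescence drop versus no-compound background flagged substrates.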
PKM2 act = qHTS Assay for Activators of Human Muscle isoform 2 Pyruvate Kinase. Pyruvate kinase PKM (Homo sapiens), P14618. purified PKM2, Kinase-Glo ATP luminescence, activation; response scale: 0% is enzyme alone, no compound. Potency, µM (series often up to 57.5 µM), for the others: top-dose activation, hits mostly activators. hit rate 0.34% among 260,000; note: nearly all actives have a fitted effect of over 55% in size
Target sequence (P14618 whole entry, looked up, canonical isoform): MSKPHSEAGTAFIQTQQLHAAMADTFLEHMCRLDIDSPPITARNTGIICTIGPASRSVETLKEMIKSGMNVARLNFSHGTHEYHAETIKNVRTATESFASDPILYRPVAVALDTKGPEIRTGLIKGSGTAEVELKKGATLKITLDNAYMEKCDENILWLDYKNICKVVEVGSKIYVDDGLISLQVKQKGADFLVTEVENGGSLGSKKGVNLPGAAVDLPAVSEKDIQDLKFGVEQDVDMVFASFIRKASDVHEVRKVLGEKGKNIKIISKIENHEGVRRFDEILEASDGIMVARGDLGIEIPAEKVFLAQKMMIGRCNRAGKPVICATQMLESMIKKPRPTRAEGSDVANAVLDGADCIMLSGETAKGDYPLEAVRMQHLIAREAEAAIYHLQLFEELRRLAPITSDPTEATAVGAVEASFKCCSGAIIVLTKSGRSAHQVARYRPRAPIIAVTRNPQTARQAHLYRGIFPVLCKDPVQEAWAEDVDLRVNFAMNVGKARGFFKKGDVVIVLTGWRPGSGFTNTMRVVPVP
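hPK-M2, >95% pure; 0.1 mM ADP / 0.5 mM PEP final; imidazole pH7.2 buffer w/ 7 mM MgCl2, 50 mM KCl; 1 h RT; Kinase-Glo lum. Intermediate enzyme activity for dual inhibitor/activator qHTS.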
Numbers without * were called inactive; i = inactive; ? = inconclusive; / = no result shown; [ ] = dose if it differs, or a comment. Calls come from the whole dose curve; as a rule, active = well fitted curve in the direction sought with a large enough effect; inconclusive = small, poorly fitted or top-dose-only effect, or another doubt; inactive = no such curve, though single readings can be large; an effect the other way counts as inactive or inconclusive. % is set by controls: 0 for no effect and ±100 for the full control effect; potency is the fitted concentration of half-maximal effect.

SMILES	Anesthetic bind	rTrxR1 inhibitor	GALK inh	IDH1 R132H inh	TrxR1 substrate	PKM2 act
N#CCc1ccc(NC(=O)/C=C/c2ccc([N+](=O)[O-])o2)cc1	-11.3%	15.8µM*	8.5%	0.0%	-9.5%	-8.7%
Cc1ccc(N2CCN(C(=O)CCS(=O)(=O)c3cc4c(cc3Cl)NC(=O)CO4)CC2)c(C)c1	-20.6%	4.8%	/	-1.2%	-6.1%	/
O=C(NC1CC(=O)N(c2ccccc2)C1)c1ccc(S(=O)(=O)N2CCCC2)cc1 (configuration not stated)	-19.0%	10.9%[57.1 µM]	/	13.0%	9.5%[57.1 µM]	/
O=c1cc(-c2ccccc2)oc2ccc(Cl)cc12	/	-5.3%[11.4 µM]	/	-0.6%	5.3%[57.1 µM]	/
Cc1ccnc2ccc(I)cc12	/	21.1%	/	/	6.0%	/
O=C(CCNc1cccc(F)c1)c1cc2ccccc2o1	?	7.94µM*	-0.2%	-4.7%	1.3%	3.1%
Cc1c(C(=O)N2CCCC2)oc2c1-c1nn(CC(=O)NC(C)c3ccccc3)cc1CC2 (configuration not stated)	-6.0%	-2.5%	/	0.3%	-0.5%	/
O=C1C=C(NC2=CC3OC(c4ccccc4)OCC3OC2=O)CCC1 (configuration not stated)	-8.3%	8.91µM*	-0.1%	0.7%	-11.8%	14.2%
CCOc1ccccc1NC(=O)/C=C/C(N)=O	-12.8%	25.1µM*	-1.0%	0.3%	10.2%	21.9%
O=C(O)/C=C/c1ccc([N+](=O)[O-])o1	-12.6%	10µM*	9.6%	1.5%	-0.8%[57.1 µM]	-5.2%
C=C(C)C(=O)Nc1cccc(C2=NOC3(C2)C[C@@H](C(N)=O)N(C(=O)C(=C)C)C3)c1 (some centres not stated)	-4.7%	-17.6%[57.1 µM]	0.3%	-6.3%	-5.0%[57.1 µM]	-2.1%
CN1CCN(C(=O)c2cc(COc3c(F)cccc3F)on2)CC1c1ccccc1 (configuration not stated)	-8.6%	17.5%	-0.2%	-1.7%	-4.5%	17.8µM*
N#C/C(=C/c1ccc(N2CCOCC2)o1)c1ccc(Cl)cc1	-23.9%	3.16µM*	2.2%	4.3%	-2.1%	1.26µM*
O=C(NC1CCCC1)C(c1ccc(O)cc1)N(CC1CCCO1)C(=O)C1COc2ccccc2O1 (configuration not stated)	-10.5%	8.9%	-1.0%	11.4%	8.8%	-2.4%
Cc1ccc(CNC(=O)CSc2ncc(S(=O)(=O)c3ccc(C)c(Cl)c3)c(=O)[nH]2)cc1	-9.4%	20.0%[57.1 µM]	/	-16.5%	1.6%[57.1 µM]	/
Nc1nc(-c2ccco2)cs1	-23.7%	-6.0%	1.7%	3.4%	5.4%	5.6%
Cc1c(OCC(=O)N2CCC(C(=O)O)CC2)ccc2c3c(c(=O)oc12)CCC3	-2.9%	14.1µM*	/	3.7%	95.3%	0.2%
Cc1ccc(CNC(=O)[C@H](C)[C@H]2C[C@]2(C)[C@H](NC(=O)OCc2ccccc2)c2ccccc2)o1	0.5%	56.2µM*	/	18.6%	-2.4%	?
COc1cc2c(cc1NC(=S)NC(=O)/C=C/c1ccco1)oc1ccccc12	-9.9%	13.4%	-3.7%	7.9%	-1.0%	0.2%
COc1ccc(CNC(=O)c2sc3nc4n(c(=O)c3c2C)CCCCC4)cc1	216.4%	7.08µM*	/	-8.1%	22.7%	/
CS(=O)(=O)n1nc(OC(=O)c2cc(Br)ccc2Cl)cc1N	-3.3%	6.31µM*	8.0%	0.2%	-0.1%	-1.6%
Cc1ccc(-n2c(SCC(=O)O)nc3c(sc(=S)n3-c3ccc(C)c(C)c3)c2=O)cc1	-8.9%	-8.2%	/	5.1%	-6.6%	/
O=C(COc1ccccc1C(=O)Nc1ccccc1)NC1CCCCC1	/	7.2%	/	/	5.5%	/
O=C(Cn1cc(COc2c(F)c(F)cc(F)c2F)nn1)c1ccc(O)cc1	/	50.1µM*	/	10.4%	0.2%	/
Cc1cnc2ccc(I)cc2c1/C=C/c1ccc(N(C)C)cc1	/	6.9%	/	/	1.9%	/
SMILES	Anesthetic bind	rTrxR1 inhibitor	GALK inh	IDH1 R132H inh	TrxR1 substrate	PKM2 act
Cc1ccccc1NC(=S)NC(=O)/C=C/c1ccco1	-18.6%	15.8µM*	5.0%	5.0%	4.8%	12.8%[11.5 µM]
Nc1c(C(=O)Nc2ccccc2)sc2nc(-c3ccco3)ccc12	3.8%	3.98µM*	-0.9%	11.6%	15.2%	2.9%
O=S(=O)(c1cccc(NC(=S)Nc2ccc(Br)cc2Cl)c1)N1CCOCC1	?	17.8µM*	-1.0%	7.5%	5.5%	-8.4%
Cc1ccc2c(CC(=O)N3CCN(c4cccc(Cl)c4)CC3)coc2c1C	12.5%	?	/	0.5%	-4.2%	/
O=C1C=CC(=O)N1	/	2µM*	/	-3.3%	5.6%	/
Cc1noc(-c2ccc(NC(C)c3ccccc3)c([N+](=O)[O-])c2)n1 (configuration not stated)	2.7%	-0.6%	/	8.4%	-9.4%	/
Cc1ccc(OCCSc2nc3ccccc3n2CC(=O)NC(C)C)cc1	-20.0%	-0.3%	/	9.3%	-2.5%	/
CCOc1ccccc1C(=O)NCc1ccc2c(c1)CCN2C(C)=O	2.6%	14.7%[57.1 µM]	/	1.1%	1.8%[57.1 µM]	/
Cc1ccc(Cn2c(SCc3ccc(C(=O)N4CCCCCC4)cc3)nc3ccncc32)cc1	-20.4%	-2.7%	/	10.6%	0.2%	/
CN(C)c1ccc(/C=C/c2ccc3c4ccccc4ccc3[n+]2-c2ccccc2)cc1	?	-0.9%[57.1 µM]	7.4%	29.3µM*	23.1%	-13.0%
CCOc1cc(/C=C2\C(=O)N(Cc3ccc(C)cc3)C(C)=C2C(=O)OC)ccc1O	?	28.2µM*	/	3.1%	-0.8%[57.1 µM]	12.0%
Cc1c(C)c2c(OCC(=O)N3CCC(C(=O)O)CC3)cc3c(c2oc1=O)CCC(C)(C)O3	56.3%	79.4µM*	/	-8.6%	602.2%	-0.1%
N#Cc1cc([N+](=O)[O-])c2sc(C(N)=O)[n+]([O-])c2c1	/	30.5%[57.1 µM]	/	/	-2.1%[57.1 µM]	/
CN(C)CCC(=O)C(Cc1ccccc1)c1ccccc1 (configuration not stated)	/	0.251µM*	/	-2.5%	0.1%	/
COc1ccc(S(=O)(=O)n2nc(OC(=O)c3ccncc3)cc2N)cc1	-8.5%	28.2µM*	1.2%	3.4%	2.3%	-1.7%
Cc1cccc(C(=O)Nc2cccc(C(=O)OCc3cc(=O)n4c5c(sc4n3)CCCC5)c2)c1	30.8%	13.1%[57.1 µM]	/	17.2%	1.3%[57.1 µM]	/
COc1ccc(OC)c(NC(=O)C2CCN(S(=O)(=O)c3ccc4c(c3)CCCC(=O)N4)CC2)c1	-5.2%	7.6%	/	-1.5%	3.5%	/
Cc1cc(C)cc(NC(=O)C2CCN(S(=O)(=O)c3cn(C)cn3)CC2)c1	10.9%	14.1%[57.1 µM]	/	-5.5%	1.9%[57.1 µM]	/
C=CCOC(=O)Nc1snnc1C	-4.7%	23.9%[57.1 µM]	-1.9%	-4.8%	10.0%[57.1 µM]	2.9%
